# Assay results as given in the supplement of paper PMC11060735.
# “And” between values parts separate entries of the source, which are not always exact repeats. Equal values may be shown once. Where a name gives a salt, the structure may show the parent alone. In all, about 1,800 compounds went through this assay and about 50 (3%) showed activity. The list comes from a sample in which actives are over-represented; it also holds similar structures and randomly drawn compounds.
# Test system: mouse p16Ink4a+/- lung fibroblasts (INKBRITE, bleomycin-injured)
# Experiment: percentage of GFP+ (p16Ink4a+) fibroblasts among all cells in well; higher = less depletion of p16Ink4a+ cells, active = 20 or less
# Conditions: 1 µM; 3 days
row,SMILES,percentage of GFP+
1,COc1cc2nc(N3CCN(C(=O)C4COc5ccccc5O4)CC3)nc(N)c2cc1OC (configuration not stated) [Doxazosin],44.1% (inactive)
2,COc1ccc(COc2ccc(Cc3cnc(N)nc3N)cc2OC)cc1,33.4% (inactive)
3,CO[C@H]1C[C@@H]2CC[C@@H](C)[C@@](O)(O2)C(=O)C(=O)N2CCCC[C@H]2C(=O)O[C@H]([C@H](C)C[C@@H]2CC[C@@H](O)[C@H](OC)C2)CC(=O)[C@H](C)/C=C(\C)[C@@H](O)[C@@H](OC)C(=O)[C@H](C)C[C@H](C)/C=C/C=C/C=C/1C [Rapamycin],37.8% (inactive)
4,Cc1[nH]c2ccccc2c1CCNCc1ccc(/C=C/C(=O)NO)cc1 [Panobinostat],2.9% (active)
5,CC(C)c1cc(C(=O)N2Cc3ccc(CN4CCN(C)CC4)cc3C2)c(O)cc1O [Onalespib],9.46% (active)
6,"Cc1ccc(NC(=O)c2ccc(CN3CCN(C)CC3)cc2)cc1Nc1nccc(-c2cccnc2)n1 [Imatinib, Imatinib Mesylate]",32.5% (inactive) and 39% (inactive)
7,CC(C)(C)c1cc(/C=C(\C#N)C(N)=S)cc(C(C)(C)C)c1O [Tyrphostin],50.3% (inactive)
8,OC(CC1c2ccccc2-c2cncn21)C1CCCCC1 (configuration not stated),43% (inactive)
9,Nc1nc(O)c2ncn(COCCO)c2n1 [Aciclovir],45.4% (inactive)
10,Nc1ccn([C@@H]2O[C@H](CO)[C@@H](O)[C@@H]2O)c(=O)n1 [Cytarabine],26.8% (inactive)
11,N#C/C(=C\c1ccc(O)c(O)c1)C(=O)NCc1ccccc1 [Tyrphostin Ag 490],42.9% (inactive)
12,CCCCCOC(=O)Nc1nc(=O)n([C@@H]2O[C@H](C)[C@@H](O)[C@H]2O)cc1F [Capecitabine],40.5% (inactive)
13,Cc1c(CN2CCN(C(=O)[C@H](C)O)CC2)sc2c(N3CCOCC3)nc(-c3cnc(N)nc3)nc12,34.5% (inactive)
14,Cc1ccc(C(=O)Nc2ccc(CN3CCN(C)CC3)c(C(F)(F)F)c2)cc1C#Cc1cnc2[nH]ncc2c1 [Olverembatinib],17.2% (active)
15,Cn1c(N2CCCCS2(=O)=O)nc(C(=O)NCc2ccc(F)cc2)c(O)c1=O,26.4% (inactive)
16,CCc1cnn2c(NCc3ccc[n+]([O-])c3)cc(N3CCCC[C@H]3CCO)nc12 [Dinaciclib],13% (active)
17,C[C@@H](Oc1cc(-n2cnc3ccc(CN4CCN(C)CC4)cc32)sc1C(N)=O)c1ccccc1C(F)(F)F,27.8% (inactive)
18,CC(C)C[C@H](NC(=O)[C@H](Cc1ccccc1)NC(=O)c1cnccn1)B(O)O [Bortezomib],5.29% (active)
19,CC(=O)NC[C@H]1CN(c2ccc(N3CCOCC3)c(F)c2)C(=O)O1 [Linezolid],52.5% (inactive)
20,CO/C(O)=C1\C(C)=NC(C)=C(C(=O)O[C@@H]2CCCN(Cc3ccccc3)C2)[C@@H]1c1cccc([N+](=O)[O-])c1 [Benidipine],41.8% (inactive)
21,C[C@H](Cn1cnc2c(N)ncnc21)OCP(=O)(O)O [Tenofovir],36.4% (inactive)

row,SMILES,percentage of GFP+
1,CN1CCN(CCOc2cc(OC3CCOCC3)c3c(Nc4c(Cl)ccc5c4OCO5)ncnc3c2)CC1 [Saracatinib],46.2% (inactive)
2,NC(Cc1c[nH]c2ccc(O)cc12)C(=O)O (configuration not stated) [5-hydroxytryptophan (5-HTP)],41.1% (inactive)
3,N[C@@H](CC(=O)N1CCn2c(nnc2C(F)(F)F)C1)Cc1cc(F)c(F)cc1F [Sitagliptin],44.6% (inactive)
4,COC(=O)CCSCc1ccc(-c2onc(C)c2NC(=O)OC(C)c2ccccc2Cl)cc1 (configuration not stated),43.9% (inactive)
5,C[C@@H](NCCCc1cccc(C(F)(F)F)c1)c1cccc2ccccc12 [Cinacalcet],33.2% (inactive)
6,O=C(O)COCCN1CCN(C(c2ccccc2)c2ccc(Cl)cc2)CC1 (configuration not stated) [Cetirizine],46.1% (inactive)
7,O=C(O)c1cc(-c2ccccc2)nc2ccccc12 [Cinchophen],46.7% (inactive)
8,CCC(=O)N1CCN(c2ccc(-n3c(=O)ccc4cnc5ccc(-c6cnc7ccccc7c6)cc5c43)cc2C(F)(F)F)CC1 [Torin 1],46% (inactive)
9,CCCCc1nc2cc(/C=C/C(=O)NO)ccc2n1CCN(CC)CC [Pracinostat],24.8% (inactive)
10,O=C(/C=C/c1ccccc1)NC(NC(=S)Nc1ccc(Cl)cc1)C(Cl)(Cl)Cl (configuration not stated),58.3% (inactive)
11,CCNC1=N[C@@H]2[C@@H](O)[C@H](O)[C@@H](CO)O[C@@H]2S1 [Thiamet G],56.9% (inactive)
12,OCC(O)CN1CCN(c2ccccc2)CC1 (configuration not stated) [Dropropizine],51.5% (inactive)
13,Cn1cc(CNCC2CCN(c3ncc(C(=O)NO)cn3)CC2)c2ccccc21 [Quisinostat],1.92% (active)
14,CC1(C)CC(=O)c2c(C(F)(F)F)nn(-c3ccc(C(N)=O)c(N[C@H]4CC[C@H](OC(=O)CN)CC4)c3)c2C1,6.23% (active)
15,O=C(O)c1ccccc1 [Benzoic Acid],44.8% (inactive)
16,CN1CC[C@@H](c2c(O)cc(O)c3c(=O)cc(-c4ccccc4Cl)oc23)[C@@H]1CO,20.2% (inactive)
17,CN(Cc1ccc(C(C)(C)C)cc1)Cc1cccc2ccccc12 [Butenafine],51.2% (inactive)
18,COc1ccc(CNc2nc(N3CCC[C@H]3CO)ncc2C(=O)NCc2ncccn2)cc1Cl [Avanafil],46.5% (inactive)
19,CO/N=C(/C(=O)N[C@@H]1C(=O)N2C(C(=O)O)=C(CSC(=O)c3ccco3)CS[C@H]12)c1csc(N)n1 [Ceftiofur HCl],39.5% (inactive)
20,CN1CC[C@H](c2c(O)cc(O)c3c(=O)cc(-c4ccccc4Cl)oc23)[C@H](O)C1 [Flavopiridol],4.28% (active)
21,COc1cc(C(=O)NS(=O)(=O)c2ccccc2C)ccc1Cc1cn(C)c2ccc(NC(=O)OC3CCCC3)cc12 [Zafirlukast],47.1% (inactive)

row,SMILES,percentage of GFP+
1,CCC(C)(Oc1ccc(C2(c3ccc(OC(C)(CC)C(=O)O)cc3)CCCCC2)cc1)C(=O)O (configuration not stated) [Clinofibrate],52.6% (inactive)
2,Cc1cc(N2CCOCC2)ccc1Nc1nc(NC2CCCCC2)c2[nH]cnc2n1,33.6% (inactive)
3,N=C(N)NC(=O)c1nc(Cl)c(N)nc1N [Amiloride],33.1% (inactive)
4,CCOC(=O)[C@H](CCc1ccccc1)N[C@H]1CS[C@H](c2cccs2)CN(CC(=O)O)C1=O [Temocapril],45.2% (inactive)
5,C/C(=N\NC(=S)N1CCC1)c1ccccn1,6.13% (active)
6,COc1ccc2cc(-c3[nH]c(-c4ccc(S(C)=O)cc4)nc3-c3ccncc3)ccc2c1 (configuration not stated) [Tie2 kinase inhibitor],43.3% (inactive)
7,CNC(=O)c1c(F)cccc1Nc1nc(Nc2cc3c(cc2OC)CCN3C(=O)CN(C)C)nc2[nH]ccc12,50.1% (inactive)
8,COc1cc2nccc(Oc3ccc(NC(=O)C4(C(=O)Nc5ccc(F)cc5)CC4)cc3)c2cc1OC [Cabozantinib],29.6% (inactive)
9,Cn1c(=O)n(-c2ccc(C(C)(C)C#N)cc2)c2c3cc(-c4cnc5ccccc5c4)ccc3ncc21 [Dactolisib],36% (inactive)
10,"CC(=O)[C@]1(O)Cc2c(O)c3c(c(O)c2[C@@H](O[C@H]2C[C@H](N)[C@H](O)[C@H](C)O2)C1)C(=O)c1ccccc1C3=O [Idarubicin, Idarubicin Hydrochloride]",19.9% (active)
11,COc1cc([C@@H]2c3cc4c(cc3[C@@H](O[C@@H]3O[C@@H]5CO[C@@H](C)O[C@H]5[C@H](O)[C@H]3O)[C@H]3COC(=O)[C@H]23)OCO4)cc(OC)c1O [Etoposide],19.3% (active)
12,CN(C)CCOC(c1ccccc1)c1ccccc1 [Diphenhydramine],47.9% (inactive)
13,Cn1c(=O)c2c(ncn2CC2OCCO2)n(C)c1=O [Doxofylline],41% (inactive)
14,COc1cc(OC)c(/C=C/S(=O)(=O)Cc2ccc(OC)c(NCC(=O)O)c2)c(OC)c1 [Rigosertib],27.9% (inactive)
15,Clc1ccc(C2(c3ccc(-c4cn[nH]c4)cc3)CCNCC2)cc1,43.8% (inactive)
16,CCCc1cc(C)nc(O)c1CNC(=O)c1cc(-c2ccc(N3CCN(C(C)C)CC3)nc2)cc2c1cnn2C(C)C,39.6% (inactive)
17,O=C1c2c(O)cccc2[C@H]([C@@H]2O[C@H](CO)[C@@H](O)[C@H](O)[C@H]2O)c2cc(CO)cc(O)c21 [Aloin],20.8% (inactive)
18,CCN1/C(=C/C(C)=O)Sc2ccc(OC)cc21,50.3% (inactive)
19,CCOC(=O)N1CCC(=C2c3ccc(Cl)cc3CCc3cccnc32)CC1 [Loratadine],54.5% (inactive)
20,CN(NC(=O)CC(=O)NN(C)C(=S)c1ccccc1)C(=S)c1ccccc1 [Elesclomol],12% (active)
